Only a selection was taken, and hits are over-represented in it overall.
Cycloheximide cs: affects cycloheximide protein synthesis inhibition readout, counter-screen. cell reporter, cycloheximide protein synthesis inhibition counterscreen. max response, %. actives 12% (n = 300,000). AID 2314; in the data active = max response mostly above about 13%, no sharp cut-off; inactive = mostly below about 14%; also: read at 38.3 µM for the half of the compounds with a filed dose
LmPK inhibitor: LmPK (Leishmania mexicana) enzyme inhibition; Q27686; purified LmPK, Kinase-Glo ATP luminescence, 1 h; Potency, µM (doses to about 57.5 µM), usual class: inhibitors; actives 0.37% (n = 290,000)
Target sequence (Q27686 whole entry, looked up): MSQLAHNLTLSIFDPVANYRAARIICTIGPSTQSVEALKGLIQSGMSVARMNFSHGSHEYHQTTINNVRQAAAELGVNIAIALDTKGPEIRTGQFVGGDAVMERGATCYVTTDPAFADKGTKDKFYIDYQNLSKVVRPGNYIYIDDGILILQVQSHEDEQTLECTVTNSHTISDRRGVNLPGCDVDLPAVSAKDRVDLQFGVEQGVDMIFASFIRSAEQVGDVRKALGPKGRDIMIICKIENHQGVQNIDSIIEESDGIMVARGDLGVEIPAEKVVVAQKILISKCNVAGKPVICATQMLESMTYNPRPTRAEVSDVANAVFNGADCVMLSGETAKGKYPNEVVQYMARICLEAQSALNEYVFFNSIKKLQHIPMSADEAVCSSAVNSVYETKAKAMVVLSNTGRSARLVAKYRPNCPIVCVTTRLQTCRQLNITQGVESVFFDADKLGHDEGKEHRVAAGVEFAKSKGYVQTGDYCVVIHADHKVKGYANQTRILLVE
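Screened at intermediate enzyme activity to detect both inhibitors and activators: LmPK at 0.1 nM, with a 0.5 nM enzyme column as activation reference. PEP 0.5 mM, ADP 0.1 mM; ATP detected by luminescence after 1 h.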
FBPA Giardia inh: blocks Giardia fructose-bisphosphate aldolase activity; purified Giardia FBPA; Potency, µM (series often up to 59.6 µM), most hits filed as inhibitors; actives 0.71% (n = 290,000); AID 2451; also: nearly all actives have a fitted effect of over 55% in size
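Giardia FBPA (40 nM reagent) was preincubated 10 min at RT with compound (up to 57.5 uM final), then substrate plus GAPDH/TPI/NAD/arsenate coupling system with diaphorase/resazurin was added; resorufin fluorescence (525/598 nm) was read after 20 min.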
Shiga inhibitor: blocks Shiga toxin action in Vero cells; actives 9.2% (n = 290,000); inhibition, % at 38.7 µM; Vero cells, Shiga toxin protein synthesis inhibition reporter; AID 2315; in the data active = inhibition mostly above about 28%, no sharp cut-off; inactive = mostly below about 43%
Tb PYK inh: inhibitors of Trypanosoma brucei pyruvate kinase; Q57TT1; actives 0.12% (n = 410,000); TbPYK enzyme, Kinase-Glo Plus ATP luminescence, 45 min; Potency, µM (top dose mostly 76.8 µM), hits mostly inhibitors; also: nearly all actives have a fitted effect of over 50% in size
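In this concentration-response screen, enzyme-free wells defined baseline while DMSO plates tracked drift. Each reaction combined TbPYK, substrate, compound and 130 uM ADP for 45 min at room temperature. Kinase-Glo Plus luminescence gave the signal.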
Sm TGR inh: blocks Schistosoma mansoni thioredoxin glutathione reductase. actives 3% (n = 360,000). Potency, µM (highest dose often 114 µM), hits mostly inhibitors. purified TGR, DTNB reduction, TNB absorbance 405 nm. Q962Y6. AID 485364; also: nearly all actives have a fitted effect of over 60% in size
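TGR 20 nM + NADPH 100 uM (dispensed conc.), cpd preinc 15 min RT; start with NADPH (500 uM addition) then DTNB (15 mM addition). Kinetic TNB absorbance, 405 nm filter. Four-parameter Hill fit across titration.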
A number is an active result; – = inactive; ? = inconclusive; · = no result shown; [ ] = another dose, or the depositor's remark. Unless noted, calls follow the shape of the dose curve; as a rule, active = well fitted curve in the direction sought with a large enough effect; inconclusive = small, poorly fitted or top-dose-only effect, or another doubt; inactive = no such curve, though single readings can be large; an effect the other way counts as inactive or inconclusive.

SMILES | Cycloheximide cs | LmPK inhibitor | FBPA Giardia inh | Shiga inhibitor | Tb PYK inh | Sm TGR inh
O=C(COC(=O)c1ccccc1Br)NC1CCCC1 | 39 | – | · | 59 | – | –
Cc1cc(=S)cc(C)n1CCCO | – | – | – | – | · | 1.78µM
CC(=O)c1ccc(NC(=O)CN2CCN(S(=O)(=O)c3ccc4c(c3)OCCO4)CC2)cc1 | · | · | · | · | – | ·
Clc1ccc(-c2cc(CN3CCCCC3)no2)cc1Cl | 34.0 | – | – | 62.0 | – | –
Cc1ccc(OCCNC(=O)c2ccc3ccccc3n2)cc1 | – | – | – | – | – | –
COCCNC(=O)c1ccc(-c2csc(C)n2)cc1 | 23 | –[11.5 µM] | – | 89 | – | –
CC1(C)CCCN(Cc2c(O)ccc3c(=O)c(-c4nc5ccccc5s4)c(N)oc23)C1 | 33 | – | – | 77 | – | –
O=C(COc1cccc2cccnc12)Nc1nccs1 | 33 | – | – | 53 | – | –
C=CCOc1ccccc1CNc1cccc(F)c1 | – | – | – | – | – | –
O=C(O)C1(Nc2ccc(Br)cc2)CCCC1 | · | · | · | · | – | ·
CCc1ccc2nc(NC(=O)CSCc3c(C)noc3C)sc2c1 | 21 | – | – | 68 | – | –
Cc1ccc(CNC(=O)CSc2nc(=O)n(Cc3ccco3)c3c2CCC3)cc1 | · | · | · | · | – | 39.8µM
CCCCn1cc2c(c1-c1ccccc1Br)c(=O)n(C)c(=O)n2C | · | · | · | · | – | –
CCCCNC(=S)N=Nc1c(O)[nH]c2ccccc12 | – | – | – | 118.3 | – | –
CC(=O)N1c2ccc(S(=O)(=O)N3CCCCCC3)cc2CC1C(=O)NCc1ccc(Cl)cc1 (configuration not stated) | · | · | · | · | – | –
CC(C)CN1CCCC2(CCN(S(=O)(=O)c3ccccc3)CC2)C1 | · | · | – | · | – | ·
Cc1ccc(/C=N/NC(=O)c2cccc(NC(=O)c3ccccc3C)c2)o1 | – | – | – | – | – | ?
Cc1c(Cl)cccc1NC(CC(=O)c1ccccc1)C(=O)OCC(=O)c1cccs1 (configuration not stated) | 23.3 | – | – | 80.8 | – | 8.91µM
CC(C)NC(=O)CCc1nnc(Cc2cccc(C(F)(F)F)c2)o1 | 28 | – | – | 92 | – | –
COc1ccc(C(=O)Nc2ccc(Cl)cc2C(=O)NCc2ccco2)cc1 | 14 | – | – | – | – | –
CC(=O)N1c2c(cc(Br)cc2S(=O)(=O)NCc2ccccc2Cl)CC1C (configuration not stated) | · | · | · | · | – | –
CC(=O)c1ccc(N/C=C\C(=O)c2ccc(C)cc2)cc1 | 53.5 | – | – | 111.9 | – | –
O=C(NC1CCCCCCC1)c1cc(F)c(F)cc1Cl | 26 | – | – | 83 | – | ·
Cc1cc(C)c2cc3c(N)c(C(=O)N4CCOCC4)sc3nc2c1 | – | – | – | – | – | –
O=C(/C=C/Nc1ccc(F)c(F)c1)c1ccc(Br)cc1 | 57 | – | – | 93 | – | –
SMILES | Cycloheximide cs | LmPK inhibitor | FBPA Giardia inh | Shiga inhibitor | Tb PYK inh | Sm TGR inh
Nc1nc2c(ncn2C2CC(O)C(CO)O2)c(=O)[nH]1 (configuration not stated) | · | · | – | · | · | ·
COc1ccc(-c2nc3ccc(NS(C)(=O)=O)cc3o2)cc1 | · | · | · | · | – | –
CCOc1ccc(CCNC(=O)Cn2nc(C)n3cccc3c2=O)cc1OCC | – | – | · | – | – | –
COc1ccccc1CNc1ncnc2ccc(-c3ccc(C(=O)N(C)C)cc3)cc12 | · | · | – | · | · | ·
Cc1ccc(C(=O)Nc2ccnc(-c3cccnc3)n2)cc1 | 35.9 | – | – | – | – | –
COC(=O)C(O)(c1ccc(NC(=O)c2cccs2)cc1)C(F)(F)F (configuration not stated) | 33.3 | – | – | 71.7 | – | –

Assay outcomes: PubChem BioAssay, National Center for Advancing Translational Sciences (NCATS)
